Assay outcomes as filed in PubChem.
Most compounds without a hit are left out; they make up all but 1.8% or so of the library.
EWS-Fli block = EWS/Fli-driven NR0B1 reporter inhibitors, primary screen, A673 cells, NR0B1 luciferase, luminescence, MLPCN library | viability-normalised | inhibition, % at 12.6 µM | hit rate 0.67% among 350,000;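 active = mean inhibition of at least 50% after viability correction, with every replicate also passing that limit; inconclusive = mean reaches 50% but only one of two replicates passes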;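 also: firefly luciferase signal divided by Alamar Blue viability fluorescence both relative to DMSO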
INS-1E GSIS act = GLuc luminescence reporter in INS-1E cells, primary screen for activators of glucose-dependent secretion of insulin | AID 743287, 2014 | INS-1E GLuc reporter insulin secretion, 2-3 h | activation, % at 16.6 µM | hit rate 0.61% among 370,000;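 active = lowest replicate activation of at least 40%, so every replicate reaches that level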;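 also: 0% = median of neutral control wells and 100% = median of IBMX positive control wells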
LGR2 antag = inhibitors of bursicon-induced LGR2 CRE-luciferase signal, primary screen, cell-based, HEK293, CRE-luciferase reporter, bursicon stimulation | Drosophila bursicon receptor LGR2 (rickets) | bursicon-stimulated, 4 h | inhibition, % at 9.99 µM | hit rate 0.35% among 380,000;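 active = drop in luminescence signal, shown as inhibition above about 50% in the replicate tests, limit read from the data, passing the limit was not always enough; inconclusive = probably only some replicates passing the limit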;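 also: agonist challenge used bursicon conditioned medium at about half maximal strength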
RAD52 inh = RAD52 DNA annealing inhibitors, primary screen, biochemical, FRET, single point, set 2 | DNA repair protein RAD52 homolog (Homo sapiens), P43351 | recombinant RAD52 DNA annealing, FRET fluorescence | inhibition, % at 18.7 µM | hit rate 0.46% among 360,000;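 active = every replicate showing at least 50% inhibition; inconclusive = mean inhibition at least 50% but not in every replicate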
RAD54 inh = inhibitors of human RAD54 branch migration, primary screen, biochemical, fluorescence, single point; hit rate 0.14% among 360,000; DNA repair and recombination protein RAD54-like (Homo sapiens), Q92698; inhibition, % at 10.4 µM; RAD54 Holliday junction branch migration, FAM/BHQ fluorescence;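 active = mean normalized replicate activity at least 40 and at least half of replicates scoring 40 or more; inconclusive = only one of the two criteria met; inactive = mean below 40 and under half of replicates reaching 40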;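 also: 0% = median of neutral control wells and 100% = median of positive control wells; inhibitors cause a drop in the FAM fluorescence signal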
Target sequence (Q92698 whole entry, looked up): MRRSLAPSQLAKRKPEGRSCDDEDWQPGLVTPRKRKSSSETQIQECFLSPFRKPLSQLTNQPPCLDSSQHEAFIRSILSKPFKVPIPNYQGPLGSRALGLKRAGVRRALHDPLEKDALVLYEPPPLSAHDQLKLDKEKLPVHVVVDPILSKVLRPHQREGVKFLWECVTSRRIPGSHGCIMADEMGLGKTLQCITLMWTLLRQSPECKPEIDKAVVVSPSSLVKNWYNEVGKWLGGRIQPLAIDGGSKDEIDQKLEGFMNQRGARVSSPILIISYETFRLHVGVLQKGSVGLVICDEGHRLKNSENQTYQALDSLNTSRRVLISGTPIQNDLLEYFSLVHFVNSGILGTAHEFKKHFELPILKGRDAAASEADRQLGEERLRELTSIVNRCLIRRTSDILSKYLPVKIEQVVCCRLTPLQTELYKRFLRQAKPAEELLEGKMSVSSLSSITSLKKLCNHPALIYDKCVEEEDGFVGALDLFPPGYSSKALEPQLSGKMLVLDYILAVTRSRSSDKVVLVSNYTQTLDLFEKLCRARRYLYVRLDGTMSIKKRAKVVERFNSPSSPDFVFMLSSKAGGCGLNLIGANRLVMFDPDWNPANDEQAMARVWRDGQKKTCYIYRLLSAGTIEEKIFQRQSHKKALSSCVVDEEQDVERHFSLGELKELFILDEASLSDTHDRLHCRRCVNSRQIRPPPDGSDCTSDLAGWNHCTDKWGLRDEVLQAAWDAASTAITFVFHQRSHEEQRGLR
CFTR F508del cor = F508del CFTR correction, initial screen, CFBE line, single point | CFBE cells, YFP halide quenching; stimulated with forskolin plus potentiator P3; % fluorescence drop versus neutral controls | activity (quench increase), % at 7.58 µM | hit rate 0.36% among 350,000 | AID 720511, 2013;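 active = mean added fluorescence quench of at least 8% versus neutral control, with both replicates also reaching 8%; inconclusive = only one of the mean or replicate conditions met; inactive = mean below 8% and not both replicates reaching 8%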;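 also: cells transiently co-express mutant CFTR-F508del with the halide-sensitive YFP; corrector assay measuring rescue of mutant channel to the surface after 24 h compound exposure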
* = called active by the depositor; ? = inconclusive; nt = no result given.

SMILES	EWS-Fli block	INS-1E GSIS act	LGR2 antag	RAD52 inh	RAD54 inh	CFTR F508del cor
CCCNC(=O)N1CC2(C1)[C@@H](c1ccccc1)[C@H](CO)N2C(=O)CC1CC1	5.6	14.6	2.5	-1.2	nt	1.6
CCSc1ccc(C(=O)Nc2ccc(Br)cn2)cc1[N+](=O)[O-]	1.7	-0.6	6.3	-0.4	nt	2.4
CCCCn1c(N)c(N(CC(C)C)C(=O)c2ccc3c(c2)NC(=O)C(C)S3)c(=O)[nH]c1=O (centres undefined)	1.9	13.6	1.4	-4.4	9.4	1.4
CCOC(=O)c1sc2ncn(/N=C/c3ccc(O)cc3)c(=O)c2c1C	-1.0	2.9	-5.5	15.8	nt	-5.4
CCCC#Cc1ccc([C@H]2[C@H](CO)N3C(=O)CN(C(=O)Nc4cc(F)ccc4F)C[C@@H]23)cc1	2.4	-20.1	20.6	-5.4	nt	10.3*
CCOc1ccc2nc(SCC(=O)NCc3ccc(OC)cc3)[nH]c2c1	12.1	-12.0	-0.3	-3.8	-1.2	-1.0
CS(=O)(=O)N1CCN(c2ccc(NC(=O)c3ccc(-c4ccc(Cl)cc4)o3)cc2)CC1	nt	80.0*	nt	nt	nt	nt
C[C@@H]1CN([C@@H](C)CO)C(=O)c2cccc(NC(=O)c3cnccn3)c2O[C@H]1CN(C)Cc1ccc(C(F)(F)F)cc1	-8.0	-12.4	-1.6	19.2	-6.8	1.7
CCC(CC)NC(=O)CN1CCN(S(=O)(=O)c2cccs2)CC1	-5.1	46.7*	2.6	1.0	-2.5	-3.9
Cc1cc2oc(=O)cc(CN3CCOCC3)c2c(C)c1Cl	6.4	41.3*	-0.1	-13.2	-20.7	1.0
N=c1ccn2c(n1)O[C@H]1[C@@H](CO)[C@H](O)O[C@H]12	47.7	9.3	-4.9	7.7	-6.0	4.6
CN(C)c1ccc(/C=N/NC(=O)c2ccccc2Cl)cc1	11.6	52.4*	-48.8	-5.1	-0.4	nt
COc1ccc(C/C(N)=N/OC(=O)Cc2ccc(OC)c(OC)c2)cc1	9.3	62.9	-9.8	-8.3	-14.1	1.0
O=S(=O)(c1ccc(OCc2ccc(Br)cc2)cc1)N1CCOCC1	4.1	1.6	-0.2	3.3	-7.1	19.4*
C=C1C(=O)OC2C1CCC(C)=C1C(=O)C3OC3(C)C12 (centres undefined)	47.2	133.6*	98.7*	-5.6	0.2	-3.5
Cc1ccc(C(C(=O)NCC2CCCO2)N(Cc2ccccc2)C(=O)c2ccc(-c3ccccc3)[nH]2)o1 (centres undefined)	nt	-19.9	23.9	nt	nt	nt
COc1ccc(CN(C)C[C@H]2OCCCC[C@@H](C)Oc3ccc(NS(=O)(=O)c4ccc(Cl)cc4)cc3C(=O)N([C@H](C)CO)C[C@H]2C)cc1	7.6	-1.8	-1.0	54.8*	-12.0	3.9
CCOc1ccc(N=Nc2c(C)[nH]n(-c3ccccc3)c2=O)cc1	11.4	-2.9	-3.4	-9.9	-0.9	-2.2
Cc1onc(-c2ccccc2Cl)c1-c1nc(-c2ccccn2)no1	nt	nt	nt	nt	3.5	nt
COc1ccc(-c2ccc(SCc3cccnc3)nn2)cc1OC	-15.5	46.5*	-44.4	14.9	nt	4.0
C(=C\c1ccc(C2[C@H]3CNC[C@@H]2N3Cc2cncnc2)cc1)/c1ccccc1 (some centres undefined)	1.0	0.1	-5.7	nt	nt	2.2
O=C(C[C@@H]1C[C@H]2c3cc(NC(=O)NC4CCCC4)ccc3O[C@H]2[C@H](CO)O1)NCc1ccc(Oc2ccccc2)cc1	60.4*	-8.4	-1.8	7.5	-3.9	4.9
CC(C)c1ccc(OCC(=O)NC(C)c2ccccc2)cc1 (centres undefined)	4.0	nt	1.8	-3.1	-12.6	-1.3
Cc1cc(C)nc(NS(=O)(=O)c2ccc(N/C=C/C(=O)c3ccc(Cl)c(Cl)c3)cc2)n1	nt	63.0*	-2.0	nt	-7.7	nt
COc1ccc(C(=O)/C=C2/c3ccccc3CC(C)(C)N2C)cc1OC	-3.3	41.0*	9.4	2.4	2.8	nt
SMILES	EWS-Fli block	INS-1E GSIS act	LGR2 antag	RAD52 inh	RAD54 inh	CFTR F508del cor
CC(C)c1ccccc1NC(=O)Nc1nc(C(N)Cc2ccc(C(F)(F)F)cc2)cs1 (centres undefined)	-4.5	19.9	-29.9	-24.1	-9.7	1.2
Cc1ccc(CN(Cc2cc3cc4c(cc3[nH]c2=O)OCCO4)Cc2nnnn2Cc2ccco2)cc1	nt	nt	nt	nt	-5.3	nt
CCOc1ncccc1C(=O)NNC(=O)c1ccccc1-n1cccc1	nt	54.1*	-4.9	-9.6	-2.1	0.1
CCN=C1S/C(=C\c2sccc2C)C(=O)N1CC	-85.9	63.5*	-96.9	-15.2	nt	3.1
O=C(C[C@@H]1C[C@H]2c3cc(NC(=O)c4ccc5c(c4)OCO5)ccc3O[C@H]2[C@@H](CO)O1)NCc1ccc(Oc2ccccc2)cc1	-8.1	-1.5	52.5*	3.6	3.2	1.3
COc1ccccc1C(C)NS(=O)(=O)c1ccc(Cl)nc1 (centres undefined)	-3.9	44.1*	-4.4	-5.0	1.9	-1.8
O=C(/C=C/Nc1ccccc1F)c1cccs1	nt	-6.0	79.5*	nt	nt	nt
Cc1cccn2c(=O)nc(SCC(=O)N3CCC(C)CC3)nc12	-0.8	14.9	-3.6	-5.5	1.2	3.5
CN1CCN(NC(=O)c2cccc(S(=O)(=O)N3CCCCCC3)c2)CC1	-2.7	58.1*	-5.1	-6.7	-2.4	0.9
COc1ccccc1C(=O)Nc1nc2ccccc2[nH]1	92.4*	11.9	103.4*	16.6	-1.3	1.3
CCc1cnc(N2[C@H](C#N)[C@H](c3ccc(C#Cc4ccccc4F)cc3)[C@@H]2CO)s1	-22.1	-17.6	-7.1	-63.9	4.3	-0.2
O=C(c1ccc2c(c1)CCN2S(=O)(=O)c1ccccc1)N1CCN(c2ccccc2)CC1	nt	0.0	-13.3	-24.9	14.5	-1.8
O=S(=O)(c1ccc(F)cc1)N1CC[C@@H]2[C@@H](CO)Nc3ccc(-c4ccc(F)cc4)cc3[C@@H]21	45.9	-10.3	13.2	nt	7.7	15.9*
O=C1CC(=O)Nc2cc(S(=O)(=O)NCc3cccs3)ccc2N1	-6.1	41.4*	9.0	-14.6	-1.1	-1.3
O=C(CCl)Nc1ccc(-c2ccccc2)cc1	63.5*	-13.3	nt	-7.9	nt	-4.9
